# PubChem BioAssay (NCATS)
# Records with an inconclusive call do not appear. Unmarked numbers belong to inactive results. The source made the active and inactive calls. Calls follow the shape of the dose curve; as a rule, active = well fitted inhibition curve with a large enough effect; inconclusive = small, poorly fitted or top-dose-only effect; inactive = flat fitted curve, though single readings scatter. Starred links: 1 amine or outer side, 2 acyl side, 3 side chain; linkers in the order of their positions; H or OH if unused. Positions of bridges follow the written chain, without caps; N, C: chain ends. Non-standard residues stand in square brackets, D forms with d. Residues, ends and D or L forms follow the SMILES beside them. Chains are numbered I, II in the order given. ξ: configuration not given here. *: point of attachment. Actinocin(9to1) = Cc1c2oc3c(C)ccc(C(=O)[*:1])c3nc-2c(C(=O)[*:2])c(N)c1=O; Octanoyl(6-Me) = CCC(C)CCCCC(=O)*; ξThr(3R) = C[C@@H](O)C(N)C(=O)O; NMeV = CN[CH](C(=O)O)C(C)C; dDab = NCC[C@@H](N)C(=O)O; Dab = NCC[C@H](N)C(=O)O; Sar = CNCC(=O)O
# What was measured:
# Experiment in all cases: Cytotoxic Profiling of Annotated Libraries Using Quantitative High-Throughput Screening (AID 1296008); also: nearly all actives have a fitted effect of over 60% in size
# Details in all cases: Five cell lines viability, CellTiter-Glo ATP luminescence, 48-72 h; max response: active compounds read low
# CRL-7250 = normal cell line; tested on: CRL-7250
# Procedure, shortened: (§1)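 Cytotoxicity was measured as CellTiter-Glo ATP luminescence, read after 10 min at room temperature. Compound treatment of the cells lasted 48 or 72 hr at 37 degrees Celsius in a qHTS format.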
# HEK293 = tested on: HEK293
# Procedure, shortened: as §1
# HaCat = tested on: HaCat
# Procedure, shortened: as §1
# % is scaled to controls: 0 for no effect and ±100 for the full control effect; potency is read from the fitted curve at half-maximal effect.
smiles,measurement,setting,value
"Cc1c2oc3c(C)ccc(C(=O)NC4C(=O)NC(C(C)C)C(=O)N5CCCC5C(=O)N(C)CC(=O)N(C)C(C(C)C)C(=O)OC4C)c3nc-2c(C(=O)NC2C(=O)NC(C(C)C)C(=O)N3CCCC3C(=O)N(C)CC(=O)N(C)C(C(C)C)C(=O)OC2C)c(N)c1=O (stereo not drawn) (I: TVP[Sar][NMeV] / II: TVP[Sar][NMeV]; ester I:1-I:C, II:1-II:C; linker I:N-II:N via Actinocin(9to1); configuration not given here)",max response,CRL-7250,-99.9%
same,max response,HEK293,-93.3%
same,max response,HaCat,-104%
CCC(C)CCCCC(=O)N[C@@H](CCN)C(=O)NC(C(=O)N[C@H](CCN)C(=O)N[C@@H]1CCNC(=O)C([C@@H](C)O)NC(=O)[C@@H](CCN)NC(=O)[C@@H](CCN)NC(=O)[C@@H](CC(C)C)NC(=O)[C@H](Cc2ccccc2)NC(=O)[C@H](CCN)NC1=O)[C@@H](C)O (stereo partly drawn) ({Octanoyl(6-Me)}-[Dab][ξThr(3R)][dDab][dDab][Dab]F[dL][dDab][dDab][ξThr(3R)]; lactam 4-C),outcome,CRL-7250,inactive
same,outcome,HEK293,inactive
same,max response,HaCat,0.455%
C[N+]1(C)[C@@H]2C[C@@H](OC(=O)C(O)(c3cccs3)c3cccs3)C[C@H]1[C@@H]1O[C@@H]12,outcome,CRL-7250,inactive
same,max response,HEK293,-10%
same,outcome,HaCat,inactive
CC(=O)O[C@H]1C[C@@H]2CC[C@H]3[C@H]4C[C@H]([N+]5(C)CCCCC5)[C@@H](OC(C)=O)[C@@]4(C)CC[C@@H]3[C@@]2(C)C[C@H]1N1CCCCC1,max response,CRL-7250,-4.19%
same,max response,HEK293,2.19%
same,max response,HaCat,-11.8%
O=C(C=CC#Cc1cccc(NS(=O)(=O)c2ccccc2)c1)NO,Potency,CRL-7250,13.2 µM (active)
same,Potency,HEK293,8.33 µM (active)
same,Potency,HaCat,11.8 µM (active)
C=C1C(=O)O[C@H]2[C@@H]1CCC(C)=CCC[C@@]1(C)O[C@@H]21,Potency,CRL-7250,11.8 µM (active)
same,Potency,HEK293,4.18 µM (active)
same,Potency,HaCat,20.9 µM (active)
CN(N=O)C(=O)N[C@H]1C(O)OC(CO)[C@@H](O)[C@H]1O (stereo partly drawn),max response,CRL-7250,-3.47%
same,max response,HEK293,-7.38%
same,outcome,HaCat,inactive
C[C@]12C=CC(=O)N[C@@H]1CC[C@H]1[C@H]3CC[C@@H](C(=O)Nc4cc(C(F)(F)F)ccc4C(F)(F)F)[C@@]3(C)CC[C@@H]12,max response,CRL-7250,-6.18%
same,max response,HEK293,-11%
same,outcome,HaCat,inactive
Nc1nc(=O)n([C@H]2C[C@H](O)[C@@H](CO)O2)cc1F,outcome,CRL-7250,inactive
same,Potency,HEK293,0.0743 µM (active)
same,Potency,HaCat,0.0118 µM (active)
O=C(c1ccc(F)cc1)N1CCC[C@H](c2nc(-c3ccc(F)cc3)no2)C1,max response,CRL-7250,3.37%
same,max response,HEK293,-0.935%
same,outcome,HaCat,inactive
C[C@H]1O[C@H](O[C@H]2[C@H](O)[C@@H](O)[C@@H](O[C@H]3[C@H](O)[C@@H](O)C(O)O[C@H]3CO)O[C@H]2CO)[C@H](O)[C@@H](O)[C@H]1N[C@H]1C=C(CO)[C@@H](O)[C@H](O)[C@@H]1O (stereo partly drawn),max response,CRL-7250,1.59%
same,Potency,HEK293,9.35 µM (active)
same,max response,HaCat,-16.9%
CNC(=O)Nc1ccc(-c2nc(N3CC4CCC(C3)O4)c3cnn(C4CCC5(CC4)OCCO5)c3n2)cc1,Potency,CRL-7250,0.0047 µM (active)
same,Potency,HEK293,0.0066 µM (active)
same,max response,HaCat,-19.6%
CC(C=CC=C(C)C=CC1=C(C)CCCC1(C)C)=CC=CC=C(C)C=CC=C(C)C=CC1=C(C)CCCC1(C)C,max response,CRL-7250,-6.98%
same,max response,HEK293,-0.757%
same,outcome,HaCat,inactive
CC(C)N1[N]C(=C2C=c3cc(O)ccc3=N2)c2c(N)ncnc21,Potency,CRL-7250,0.0418 µM (active)
same,Potency,HEK293,0.469 µM (active)
same,Potency,HaCat,11.8 µM (active)
C=CC1=C(C(=O)O)N2C(=O)[C@@H](NC(=O)C(=NO)c3csc(N)n3)[C@H]2SC1,outcome,CRL-7250,inactive
same,max response,HEK293,0.682%
same,max response,HaCat,4.35%
COC(=O)[C@@H]1[C@H]2C[C@@H]3c4[nH]c5ccccc5c4CCN3C[C@@H]2CC[C@@H]1O,outcome,CRL-7250,inactive
same,outcome,HEK293,inactive
same,outcome,HaCat,inactive
CC(Oc1ccc(O)cc1)(P(=O)(O)O)P(=O)(O)O,max response,CRL-7250,3.19%
same,outcome,HEK293,inactive
same,outcome,HaCat,inactive
C[C@H](NC(=O)Cc1cc(F)cc(F)c1)C(=O)N[C@H](C(=O)OC(C)(C)C)c1ccccc1,max response,CRL-7250,-1.21%
same,max response,HEK293,-28.5%
same,outcome,HaCat,inactive
CCN1CCN(C(=O)N[C@H](C(=O)N[C@@H]2C(=O)N3C(C(=O)O)=C(CSc4nnnn4C)CS[C@@H]23)c2ccc(O)cc2)C(=O)C1=O,max response,CRL-7250,2.05%
same,outcome,HEK293,inactive
same,max response,HaCat,2.66%
CO[C@@H]1[C@@H](O)[C@H](O)[C@@H](n2c3c(Cl)cccc3c3c4c(c5c6cccc(Cl)c6[nH]c5c32)C(=O)NC4=O)O[C@@H]1CO,Potency,CRL-7250,3.72 µM (active)
same,Potency,HEK293,0.662 µM (active)
same,Potency,HaCat,3.32 µM (active)
COc1cc2c(cc1OC)[C@@H]1C(=O)c3ccc4c(c3O[C@@H]1CO2)C=CC(C)(C)O4,Potency,CRL-7250,0.0148 µM (active)
same,Potency,HEK293,0.0526 µM (active)
same,max response,HaCat,-2.92%
